Reference: PubChem BioAssay (NCATS)
Results filed as inconclusive are left out. Calls of active or inactive are those of the source. Calls come from the whole dose curve; as a rule, active = well fitted inhibition curve with a large enough effect; inconclusive = small, poorly fitted or top-dose-only effect; inactive = flat fitted curve, though single readings scatter.

Tests used:
NIH3T3 = assay: Cytotoxic Profiling of Annotated Libraries Using Quantitative High-Throughput Screening (AID 1296008); settings: Five cell lines viability, CellTiter-Glo ATP luminescence, 48-72 h; max response: hits give low values
Method in brief: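 Cytotoxicity was measured as CellTiter-Glo ATP luminescence, read after 10 min at room temperature. Compound treatment of the cells lasted 48 or 72 hr at 37 degrees Celsius in a qHTS format.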

MCC-13 = assay: qHTS assay to identify novel small-molecules to repurpose for Merkel cell carcinoma treatment (AID 1296009); settings: MCC and control cell lines, CellTiter-Glo viability, 72 h; series mostly up to 46 µM
Method in brief: (§1)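 After compound transfer in DMSO, plates were kept 72 hr at 37 degree celsius. Luminescent ATP signal from CellTiter-Glo served as viability measure, normalized against DMSO and no-cell controls.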

MCC-26 = assay: as above; settings: MCC and control cell lines, CellTiter-Glo viability, 72 h; series mostly up to 46 µM
Method in brief: as §1

MKL-1 = assay: as above; settings: MCC and control cell lines, CellTiter-Glo viability, 72 h; series mostly up to 46 µM
Method in brief: as §1

MKL-2 = assay: as above; settings: MCC and control cell lines, CellTiter-Glo viability, 72 h; series mostly up to 46 µM
Method in brief: as §1

UISO = assay: as above; settings: MCC and control cell lines, CellTiter-Glo viability, 72 h; series mostly up to 46 µM
Method in brief: as §1

WaGa = assay: as above; settings: MCC and control cell lines, CellTiter-Glo viability, 72 h; series mostly up to 46 µM
Method in brief: as §1
% is set by controls: 0 for no effect and ±100 for the full control effect.
Note: nearly all actives have a fitted effect of over 60% in size.

Nc1ccc(C(=O)OCC(O)CO)cc1 (centres undefined)
inactive: max response (NIH3T3) 2.44% | Potency (MCC-13) | Potency (MCC-26) | Potency (MKL-1) | Potency (MKL-2) | Potency (UISO) | Potency (WaGa)

CCCc1ccc(OCC(=O)N2CCN(C(=O)COc3ccc(CCC)cc3OC)CC2)c(OC)c1
inactive: max response (NIH3T3) 0.399% | Potency (MCC-13) | Potency (MCC-26) | Potency (MKL-1) | Potency (MKL-2) | Potency (UISO) | Potency (WaGa)

CCN1C(=O)c2ccccc2C1Nc1ccc(OCCN2CCCCC2)cc1 (centres undefined)
inactive: max response (NIH3T3) -13.7% | Potency (MCC-13) | Potency (MCC-26) | Potency (MKL-1) | Potency (MKL-2) | Potency (UISO) | Potency (WaGa)

NCC(=O)O
inactive: max response (NIH3T3) -6.02% | Potency (MCC-13) | Potency (MCC-26) | Potency (MKL-1) | Potency (MKL-2) | Potency (UISO) | Potency (WaGa)

CCCCC(=O)OCC(=O)[C@H]1[C@H](C)C[C@H]2[C@@H]3C[C@H](F)C4=CC(=O)C=C[C@]4(C)[C@@]3(F)[C@@H](O)C[C@@]21C
inactive: max response (NIH3T3) -6.1% | Potency (MCC-13) | Potency (MCC-26) | Potency (MKL-1) | Potency (MKL-2) | Potency (UISO) | Potency (WaGa)

CO[C@]1(NC(=O)CSC(F)F)C(=O)N2C(C(=O)O)=C(CSc3nnnn3CCO)CO[C@H]21
inactive: max response (NIH3T3) 1.66% | Potency (MCC-13) | Potency (MCC-26) | Potency (MKL-1) | Potency (MKL-2) | Potency (UISO) | Potency (WaGa)

COC(=O)c1cc(Cl)ccc1NS(=O)(=O)C(F)(F)F
inactive: max response (NIH3T3) -7.02% | Potency (MCC-13) | Potency (MCC-26) | Potency (MKL-1) | Potency (MKL-2) | Potency (UISO) | Potency (WaGa)

COc1ccc(OC(=O)N(CC(=O)O)Cc2ccc(OCCc3nc(-c4ccccc4)oc3C)cc2)cc1
inactive: max response (NIH3T3) 0.554% | Potency (MCC-13) | Potency (MCC-26) | Potency (MKL-1) | Potency (MKL-2) | Potency (UISO) | Potency (WaGa)

CCc1cccc2c(CCO)c[nH]c12
inactive: max response (NIH3T3) 1.36% | Potency (MCC-13) | Potency (MCC-26) | Potency (MKL-1) | Potency (MKL-2) | Potency (UISO) | Potency (WaGa)

COCCc1ccc(OCC2CO2)cc1 (centres undefined)
inactive: max response (NIH3T3) -4.27% | Potency (MCC-13) | Potency (MCC-26) | Potency (MKL-1) | Potency (MKL-2) | Potency (UISO) | Potency (WaGa)

CN1C(=O)c2ccccc2C1=O
inactive: max response (NIH3T3) -7.13% | Potency (MCC-13) | Potency (MCC-26) | Potency (MKL-1) | Potency (MKL-2) | Potency (UISO) | Potency (WaGa)

COC(=O)c1c(Cl)c(Cl)c(C(=O)OC)c(Cl)c1Cl
inactive: max response (NIH3T3) -9.58% | Potency (MCC-13) | Potency (MCC-26) | Potency (MKL-1) | Potency (MKL-2) | Potency (UISO) | Potency (WaGa)

CN1Cc2cc(C(=O)N3CCC(C4CCNCC4)CC3)ccc2NC(CC(=O)O)C1=O (centres undefined)
inactive: max response (NIH3T3) -2.76% | Potency (MCC-13) | Potency (MCC-26) | Potency (MKL-1) | Potency (MKL-2) | Potency (UISO) | Potency (WaGa)

O=C(O)CCC(=O)OC[C@@H](NC(=O)C(Cl)Cl)[C@H](O)c1ccc([N+](=O)[O-])cc1
inactive: max response (NIH3T3) -0.147% | Potency (MCC-13) | Potency (MCC-26) | Potency (MKL-1) | Potency (MKL-2) | Potency (UISO) | Potency (WaGa)

O=C(O)CNC(=O)CNC(=O)CNC(=O)CSC(=O)c1ccccc1
inactive: max response (NIH3T3) 1.99% | Potency (MCC-13) | Potency (MCC-26) | Potency (MKL-1) | Potency (MKL-2) | Potency (UISO) | Potency (WaGa)

Cc1sccc1Br
inactive: max response (NIH3T3) -2.8% | Potency (MCC-13) | Potency (MCC-26) | Potency (MKL-1) | Potency (MKL-2) | Potency (UISO) | Potency (WaGa)

CCCOc1ccc2c(c1)CC[C@@H]1[C@@H]2CC[C@]2(C)C(OC)CC[C@@H]12 (some centres undefined)
inactive: max response (NIH3T3) 0.167% | Potency (MCC-13) | Potency (MCC-26) | Potency (MKL-1) | Potency (MKL-2) | Potency (UISO) | Potency (WaGa)

O=C(NN1CCCC1)NS(=O)(=O)c1ccc(Cl)cc1
inactive: max response (NIH3T3) 4.71% | Potency (MCC-13) | Potency (MCC-26) | Potency (MKL-1) | Potency (MKL-2) | Potency (UISO) | Potency (WaGa)

CC(=O)N(CC(=O)N(C)C)c1ccccc1
inactive: max response (NIH3T3) 1.94% | Potency (MCC-13) | Potency (MCC-26) | Potency (MKL-1) | Potency (MKL-2) | Potency (UISO) | Potency (WaGa)

CCOC(=O)c1ccc(OCCN2C[C@H](O)[C@@H](O)[C@H](O)[C@H]2CO)cc1
inactive: max response (NIH3T3) -0.529% | Potency (MCC-13) | Potency (MCC-26) | Potency (MKL-1) | Potency (MKL-2) | Potency (UISO) | Potency (WaGa)

N#Cc1cc(NC(=O)C(=O)O)c(Cl)c(NC(=O)C(=O)O)c1
inactive: max response (NIH3T3) -0.466% | Potency (MCC-13) | Potency (MCC-26) | Potency (MKL-1) | Potency (MKL-2) | Potency (UISO) | Potency (WaGa)

CC(=O)OCC(=O)Nc1cc(C#N)cc(NC(=O)COC(C)=O)c1Cl
inactive: max response (NIH3T3) -0.147% | Potency (MCC-13) | Potency (MCC-26) | Potency (MKL-1) | Potency (MKL-2) | Potency (UISO) | Potency (WaGa)
